A selection follows.
aSyn 5UTR act = Activators via SNCA 5'UTR binding, MLPCN; alpha-synuclein 5'UTR reporter, activators screen; activity score, % (tested at 7.5 µM), hits read low; 300,000 tested, 7.1% active; AID 1814, 2009; in the data active = activity score below about -60%
Large screens that a line does not name were inactive.

CCOC(=O)c1c(C)[nH]c2c1cc(O)c1ccccc12	aSyn 5UTR act -189
O/C(=C\c1nc2ccccc2nc1/C=C(\O)c1ccccc1)c1ccccc1	aSyn 5UTR act -73
COc1ccc(-c2cc(C(=O)NC3CCCC3)no2)cc1	aSyn 5UTR act -121
COc1ccc(-c2csc(NC(=O)CC(C)C)n2)cc1	aSyn 5UTR act -127.7
Nc1ccccc1NC(=O)c1ccccc1	aSyn 5UTR act -154.1
COCC(C)N=C1NN=C(c2cc(C)n(Cc3ccccc3Cl)c2C)CS1 (stereo not given)	aSyn 5UTR act -141
Cc1cc2ccccn2c1C(=S)NC(=O)c1ccccc1	aSyn 5UTR act -82
Cc1ccc(C(=O)N/N=C\c2ccc(-c3ccc(Cl)c(Cl)c3)o2)cn1	aSyn 5UTR act -66
Oc1ccc(N=Nc2c(O)ccc3ccccc23)cc1	aSyn 5UTR act -97.6
O=C(Nc1ccc2c(c1)OCO2)c1cnn2cccnc12	aSyn 5UTR act -141.5
C/C(=N\Nc1ccccc1[N+](=O)[O-])c1ccccc1O	aSyn 5UTR act -221
COc1ccc(-c2nc(-c3ccc(Br)o3)no2)cc1OC	aSyn 5UTR act -211
O=S(=O)(c1ccc2c(c1)C(=NO)c1cc(S(=O)(=O)N3CCCCC3)ccc1-2)N1CCCCC1	none
Cc1ccc(-c2nc(C(Cl)Cl)c3ccccc3n2)cc1	none
CCOc1cc(CNc2ccc3c(c2)CCC3)ccc1O	aSyn 5UTR act -119
COc1ccc(-c2nc(-c3cccc(C)c3)no2)cc1OC	aSyn 5UTR act -200
CCC(=O)N/C(N)=N/c1nc(C)c2cc(OC)ccc2n1	aSyn 5UTR act -106.5
CCN(CC)c1nc(Nc2ccc(Cl)cc2)nc(OCC#N)n1	none
Cc1ccc(-n2cnc3sc(C)c(C)c3c2=O)cc1	aSyn 5UTR act -97.9
Cc1ccc(C)c(OCCn2cc(/C=C(\C#N)C(=O)NCc3ccco3)c3ccccc32)c1	none
O=C(Nc1ccc(-c2noc(COc3ccccc3Cl)n2)cc1)c1ccco1	aSyn 5UTR act -140
Nc1ccc(C(=O)N/N=C/c2cn(Cc3ccccc3F)c3ccccc23)cc1	none
CC1C2CC(C/C2=N/NC(=O)c2cccs2)C1(C)C (stereo not given)	aSyn 5UTR act -74
Nc1ccccc1N=Cc1ccc(-c2cccc(Cl)c2)o1	aSyn 5UTR act -145.1
NC(=O)c1ccsc1NC(=O)c1coc2ccccc2c1=O	aSyn 5UTR act -156.2
O=C1c2ccccc2C(=O)c2c1ncn2-c1ccccc1	none
COc1cc2c(cc1OC)-c1cc(Nc3ccc(N(C)C)cc3)nc(=O)n1CC2	none
COc1ccc(OC)c(/C=C/C(=O)NC2=NCCS2)c1	aSyn 5UTR act -71
O=C(Nc1nc2nccc(-c3ccccc3)n2n1)c1ccccc1	aSyn 5UTR act -83
CN=c1scc(-c2ccco2)n1/N=C/c1ccc(O)c(O)c1	aSyn 5UTR act -242
Cc1cc(C)c2nc(-n3nc(C)cc3N)cc(C)c2c1	aSyn 5UTR act -162
CCC(C)(C)NC(=O)C(c1ccncc1)N(C(=O)c1sc(C)nc1C)c1ccc(C)cc1 (stereo not given)	aSyn 5UTR act -62.1
CC(C)C(=O)NC(c1cccc([N+](=O)[O-])c1)c1ccc2cccnc2c1O (stereo not given)	none
c1ccc(-n2nnc3c(N4CCOCC4)ncnc32)cc1	none
O=C1NN(c2ccccc2)C(=O)/C1=C/c1coc2ccccc2c1=O	aSyn 5UTR act -138
CSc1nc(-c2ccc(Cl)cc2)nn1C(=O)c1ccco1	aSyn 5UTR act -107.2
COc1cccc(Nc2nc(CC(C)=O)ns2)c1	aSyn 5UTR act -86
Cn1cc(Cl)c(C(=O)Nc2cccc(Cl)c2Cl)n1	aSyn 5UTR act -155.5
COC(=O)c1sccc1NC(=O)c1csc(C)c1	aSyn 5UTR act -80
CNc1nc(N2CCc3ccccc32)ncc1F	aSyn 5UTR act -109
CC(C)(C)C(=O)Nc1ccc(C(=O)Nc2cccnc2)cc1	aSyn 5UTR act -120
CCOc1ccc2nc(SCC(=O)c3cccs3)sc2c1	aSyn 5UTR act -122
Cc1ccc(NC(=O)CCNC(=O)c2ccc(Cl)cc2)nc1	aSyn 5UTR act -79.8
O=C(Nc1ccc(F)cc1)Nc1cccnc1Cl	aSyn 5UTR act -80.6
COc1ccc(NC(=O)c2cccc(F)c2)cc1Cl	aSyn 5UTR act -206
C=CCc1cccc(CNc2cnc3ccccc3c2)c1O	aSyn 5UTR act -94
C=CCc1c(C)nc(-c2ccccc2)nc1N/N=C/c1ccncc1	aSyn 5UTR act -95
Cc1ccccc1C(=O)Nc1nnc(-c2ccco2)s1	none
O=c1c2ccccc2oc2ccc(-c3ccc4[nH]ccc4c3)cc12	aSyn 5UTR act -154
Cc1ccc(NC(=O)c2cccc(OC(F)F)c2)c(OC(F)F)c1	aSyn 5UTR act -70.7
COc1ccc(NC(=O)Nc2ccccc2F)cc1Cl	aSyn 5UTR act -184.1
Cc1ccccc1OCCOc1cccc(/C=N/NC(=O)Cc2nnc(N)s2)c1	aSyn 5UTR act -84
CCc1ccc2nc(N(CCN(C)C)C(=O)c3ccc4ncsc4c3)sc2c1	aSyn 5UTR act -114
O=C1c2ccccc2CN1c1ccccc1	aSyn 5UTR act -107
CC(=O)Nc1ccc2c(c1)ncn2-c1ccccc1	aSyn 5UTR act -110.0
O=C(CNc1ccc(Br)cc1)c1ccc(Br)s1	aSyn 5UTR act -68
c1ccc2oc(SCc3cn4ccsc4n3)nc2c1	aSyn 5UTR act -122
Brc1ccc(-c2csc(-c3ccncc3)n2)cc1	aSyn 5UTR act -195
Cc1ccc(C(=O)Nc2ccc3c(c2)OCCO3)c(C)c1	none
CCCCCCCCCn1c2c(c(=N)c3c1CCC3)CCC2	none
COc1ccc(/C=N/Nc2ncnc3sc(C)c(C)c23)cc1	aSyn 5UTR act -114.1
Cc1ccc(-c2nc(-c3ccccc3)no2)cc1	none
CCOc1ccc(OCc2ccc(C(=O)N(CC)CC)cc2)cc1	aSyn 5UTR act -155.3
O=C(NCC(c1cccs1)N1CCOCC1)c1ccc(Cl)cc1 (stereo not given)	aSyn 5UTR act -100.1
CC(=O)c1ccc(NC(=O)CCc2c(C)nc3ncnn3c2C)cc1	aSyn 5UTR act -69
Cc1ccc(-c2nn(-c3ccccc3)cc2CSC(=N)N)cc1	none
CCS(=O)(=O)c1ccc2oc(Nc3ccc(C(C)C)cc3)nc2c1	aSyn 5UTR act -95
COc1ccc(-c2nnc(SCc3ccccc3F)o2)cc1OC	aSyn 5UTR act -66.2
COC(=O)Nc1ccc(OCc2ccccc2)cc1	aSyn 5UTR act -112
Cn1c(=O)[nH]c(=O)c2c1nc(Br)n2Cc1cccc(Br)c1	aSyn 5UTR act -70
NC(=Nc1ccc(Br)cc1)c1ccccc1	aSyn 5UTR act -75
Fc1ccc(C(CCCn2nnc(-c3cccnc3)n2)c2ccc(F)cc2)cc1	aSyn 5UTR act -102.6
Cc1ccc(C(C)C)c(OCc2nc(-c3nonc3N)no2)c1	aSyn 5UTR act -92.2
COc1ccc(Cc2nc3ccc(C(=O)N(C)CCn4ccnc4)cc3o2)cc1OC	aSyn 5UTR act -78
O=C(c1cnn2cccnc12)N1CCN(c2ccccc2)CC1	aSyn 5UTR act -64.4
O=C1CCC(O)CCN1CCSc1ccccc1 (stereo not given)	aSyn 5UTR act -93
CCOc1ccc(C(=O)Nc2nc3ccccc3[nH]2)cc1OCC	aSyn 5UTR act -172.0
O=C(C#Cc1ccccc1)Nc1ccccc1F	aSyn 5UTR act -140.7
S=C(Nc1ccc(Cl)cc1)Nc1ccc2cn[nH]c2c1	aSyn 5UTR act -175
